Source: PMC5540273 (PLoS ONE, 2017)

Columns and labels:
Conditions in all cases: concentration: 1 μM, replicates: in singlicate; n = 1
CDC2L2 = test system: CDC2L2
CDC2L5 = test system: T1, CDC2L5
T1 construct: gene CDK13

CDK11 = test system: T2, CDK11
T2 construct: gene CDK19

CDK2 = test system: CDK2
CDK3 = test system: CDK3
CDK4-cyclinD1 = test system: CDK4-cyclinD1
CDK4-cyclinD3 = test system: CDK4-cyclinD3
CDK4 = test system: CDK4
CDK5 = test system: CDK5
CDK7 = test system: CDK7
CDK8 = test system: CDK8
CDK9 = test system: CDK9
CDKL1 = test system: CDKL1
CDKL2 = test system: CDKL2
CDKL3 = test system: CDKL3
CDKL5 = test system: CDKL5
CHEK1 = test system: CHEK1
CHEK2 = test system: CHEK2
CIT = test system: CIT
CLK1 = test system: CLK1
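Also: KINOMEscan kinase panel screen.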

Compound | %Inh (CDC2L2) [%] | %Inh (CDC2L5) [%] | %Inh (CDK11) [%] | %Inh (CDK2) [%] | %Inh (CDK3) [%] | %Inh (CDK4-cyclinD1) [%] | %Inh (CDK4-cyclinD3) [%] | %Inh (CDK4) [%] | %Inh (CDK5) [%] | %Inh (CDK7) [%] | %Inh (CDK8) [%] | %Inh (CDK9) [%] | %Inh (CDKL1) [%] | %Inh (CDKL2) [%] | %Inh (CDKL3) [%] | %Inh (CDKL5) [%] | %Inh (CHEK1) [%] | %Inh (CHEK2) [%] | %Inh (CIT) [%] | %Inh (CLK1) [%]
Nc1ncc(-c2ccc3nccc(-c4ccncc4)c3c2)cc1S(=O)(=O)N1CCCCC1 [GSK1693850] | 21 | 0 | 73 | 0 | 7 | 9 | 13 | 0 | 0 | 80 | 45 | 5 | 0 | 27 | 0 | 0 | 1 | 23 | 31 | 81
Fc1cc(Cl)ccc1Nc1ccnc2cc(-c3ccc(CN4CCSCC4)o3)ccc12 [GW560106] | 0 | 0 | 1 | 0 | 0 | 35 | 0 | 53 | 0 | 0 | 53 | 0 | 100 | 8 | 0 | 0 | 0 | 79 | 29 | 8
CN(c1ccc2c(c1)nc(NCc1ccccc1)n2C)c1ccnc(Nc2ccc(CS(C)(=O)=O)cc2)n1.Cl [GW811603] | 80 | 49 | 24 | 0 | 0 | 35 | 0 | 34 | 0 | 20 | 79 | 15 | 20 | 0 | 16 | 9 | 0 | 0 | 55 | 31
Cc1ccccc1CC(=O)N1CCc2cc(-c3cn(C)c4ncnc(N)c34)ccc21 [GSK2603346] | 3 | 0 | 81 | 6 | 2 | 0 | 0 | 29 | 0 | 0 | 83 | 0 | 0 | 17 | 0 | 0 | 18 | 0 | 32 | 15
Cc1ccc(NC(=O)c2ccc(Cl)c(Cl)c2)cc1-c1ccc(C(=O)Nc2ccncc2)cc1 [GSK1398460] | 14 | 0 | 13 | 0 | 5 | 0 | 0 | 0 | 0 | 0 | 0 | 2 | 1 | 13 | 0 | 4 | 22 | 0 | 97.6 | 39
CS(=O)(=O)c1cccc(CNc2nc(Nc3ccc4c(c3)CCC(=O)N4)ncc2C(F)(F)F)c1 | 0 | 0 | 0 | 30 | 12 | 0 | 0 | 6 | 22 | 80 | 0 | 8 | 23 | 37 | 10 | 0 | 0 | 0 | 37 | 46
Cc1cccc(Nc2nc(NCCN)ncc2C(N)=O)c1 [GSK1292139] | 18 | 0 | 0 | 0 | 5 | 0 | 6 | 35 | 0 | 24 | 37 | 0 | 0 | 7 | 0 | 0 | 82 | 75 | 80 | 23
COc1cccc(CC(=O)N2CCc3cc(-c4cn(C)c5ncnc(N)c45)ccc32)c1 [GSK2608899] | 8 | 0 | 98.4 | 18 | 12 | 0 | 0 | 25 | 6 | 4 | 96.6 | 12 | 1 | 4 | 0 | 0 | 0 | 0 | 5 | 29
CN(c1ccc(NC(=O)Nc2cccc(Cl)c2)cc1)c1ccnc(N)n1.Cl [GW830707] | 12 | 43 | 77 | 9 | 0 | 57 | 0 | 4 | 5 | 24 | 85 | 0 | 0 | 39 | 0 | 0 | 0 | 7 | 9 | 0
Cc1cccc(Nc2nc(N[C@H]3CCCC[C@H]3N)ncc2C(N)=O)c1.Cl [GSK986310] | 11 | 0 | 24 | 0 | 24 | 0 | 1 | 0 | 5 | 48 | 0 | 17 | 9 | 28 | 0 | 0 | 57 | 1 | 66 | 42
COc1ccc(C)c(Nc2ccnc(Nc3ccc(-c4cnc[nH]4)cc3)n2)c1.Cl [GW784041] | 16 | 0 | 2 | 0 | 3 | 0 | 0 | 0 | 0 | 0 | 35 | 0 | 44 | 0 | 0 | 1 | 0 | 0 | 0 | 18
CC(C)(C)c1ccc(C(=O)Nc2cn3cc(-n4ccnc4)ccc3n2)cc1 | 1 | 7 | 1 | 12 | 0 | 0 | 0 | 0 | 8 | 4 | 5 | 3 | 29 | 0 | 18 | 7 | 0 | 0 | 44 | 92.4
CC(C)c1nc(-c2ccc(F)c(NS(=O)(=O)c3c(F)cccc3F)c2)c(-c2ccnc(Nc3ccc(N4CCOCC4)nc3)n2)s1 [GSK1804250] | 0 | 0 | 2 | 95.5 | 35 | 26 | 0 | 87 | 51 | 10 | 28 | 1 | 22 | 99.3 | 0 | 88 | 0 | 49 | 81 | 7
CC(C)NCC(Cc1ccccc1)NC(=O)c1cc(Br)c(-c2ccnc3[nH]ccc23)s1.Cl.Cl (centres unmarked) [GSK1383281] | 39 | 0 | 31 | 0 | 0 | 0 | 0 | 0 | 0 | 16 | 34 | 0 | 17 | 11 | 0 | 0 | 0 | 39 | 53 | 40
Cc1nn2c(=O)cc(N3CCO[C@H](C)C3)nc2n1Cc1cccc(Cl)c1Cl [GSK2373693] | 4 | 0 | 3 | 54 | 76 | 53 | 2 | 13 | 0 | 0 | 0 | 2 | 1 | 11 | 0 | 0 | 26 | 0 | 21 | 55
NCCC(NC(=O)c1cc(Br)c(-c2ccnc3[nH]ccc23)s1)c1ccccc1.O=C(O)C(F)(F)F.O=C(O)C(F)(F)F (centres unmarked) [GSK1307810] | 6 | 0 | 58 | 0 | 6 | 38 | 0 | 27 | 0 | 47 | 100 | 35 | 2 | 0 | 0 | 0 | 0 | 41 | 98.5 | 41
COc1cc(Nc2nccc(N3CCC(NC(=O)Nc4ccc5c(c4)OCO5)C3)n2)cc(OC)c1OC (centres unmarked) [GSK1379766] | 18 | 0 | 2 | 0 | 2 | 0 | 14 | 0 | 0 | 0 | 46 | 0 | 0 | 41 | 0 | 0 | 0 | 4 | 0 | 25
Nc1cccc(-c2ccc3c(N)n[nH]c3c2)c1 [GSK2193613] | 16 | 0 | 8 | 1 | 0 | 13 | 0 | 0 | 0 | 15 | 42 | 3 | 19 | 23 | 0 | 0 | 0 | 6 | 30 | 43
COC(=O)Nc1nc2ccc(Oc3ccc(NC(=O)Nc4cc(C(F)(F)F)ccc4F)cc3)cc2[nH]1.Cl [GW654607] | 4 | 6 | 87 | 30 | 18 | 0 | 0 | 26 | 17 | 97.4 | 84 | 0 | 21 | 96.7 | 100 | 0 | 0 | 16 | 87 | 52
